Test [1] in a line: compounds binding Alexa647 anti-His antibody – biochemical, small-molecule microarray, 635 nm fluorescence, artefact control for SMM control protein annotation, primary screen (AID 1128).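 Note: score merges feature fluorescence with signal-to-noise for each printed compound spot.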 As to conditions: higher = more signal.
Test [2] deals with Human papillomavirus type 1a E7 protein (residues 1-88). Kind of test: HPV1a E7 small-molecule binders, primary screen, biochemical, small-molecule microarray, residues 1-88, 635 nm (AID 1129). To be noted: small-molecule microarray binding, fluorescence 635 nm; higher = more signal.
The target in test [3] is Focal adhesion kinase 1 (Homo sapiens) (UniProt Q05397). In words: PTK2 protein binding on printed compound slides – biochemical, small-molecule microarray, 635/667 nm fluorescence, BSA, DTT, primary screen (AID 1130).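 Note: composite of spot emission at 667 nm and signal to noise over triplicate slides.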 As to conditions: 635 nm fluorescence, higher = more signal.
Chain of Focal adhesion kinase 1 (Homo sapiens) (Q05397 whole entry, looked up): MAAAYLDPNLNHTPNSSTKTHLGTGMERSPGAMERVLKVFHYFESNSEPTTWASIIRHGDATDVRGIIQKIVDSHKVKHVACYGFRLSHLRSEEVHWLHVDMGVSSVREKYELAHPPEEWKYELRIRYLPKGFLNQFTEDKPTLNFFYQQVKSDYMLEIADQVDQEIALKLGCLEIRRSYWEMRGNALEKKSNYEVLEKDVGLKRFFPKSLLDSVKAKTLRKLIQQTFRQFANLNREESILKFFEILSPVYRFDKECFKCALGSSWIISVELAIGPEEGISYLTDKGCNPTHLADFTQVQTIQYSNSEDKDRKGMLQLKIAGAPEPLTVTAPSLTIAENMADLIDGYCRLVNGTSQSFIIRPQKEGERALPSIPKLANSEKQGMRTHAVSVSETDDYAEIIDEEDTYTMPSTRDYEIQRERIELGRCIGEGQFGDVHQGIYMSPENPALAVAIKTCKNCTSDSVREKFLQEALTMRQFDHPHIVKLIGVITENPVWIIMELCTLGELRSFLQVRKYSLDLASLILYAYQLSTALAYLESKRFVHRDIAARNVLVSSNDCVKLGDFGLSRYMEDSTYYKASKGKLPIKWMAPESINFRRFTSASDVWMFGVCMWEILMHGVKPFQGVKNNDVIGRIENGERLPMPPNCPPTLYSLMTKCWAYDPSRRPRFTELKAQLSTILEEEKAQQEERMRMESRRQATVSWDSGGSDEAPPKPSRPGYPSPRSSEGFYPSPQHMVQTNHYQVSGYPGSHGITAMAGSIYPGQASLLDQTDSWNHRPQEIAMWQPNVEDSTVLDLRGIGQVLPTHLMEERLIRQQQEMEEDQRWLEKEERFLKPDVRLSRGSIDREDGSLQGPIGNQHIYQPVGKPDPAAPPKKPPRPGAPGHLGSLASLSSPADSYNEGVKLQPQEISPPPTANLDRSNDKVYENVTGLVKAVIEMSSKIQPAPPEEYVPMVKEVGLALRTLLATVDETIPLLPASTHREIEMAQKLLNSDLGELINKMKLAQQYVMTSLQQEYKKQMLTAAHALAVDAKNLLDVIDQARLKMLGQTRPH
In test [4] the test system is Fibrinogen (Alexa647-labelled). Kind of test: Alexa647-fibrinogen binding to printed small molecules – biochemical, small-molecule microarray, 635/667 nm fluorescence, artefact control for SMM control-protein annotation, profiling panel (AID 1131).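 Note: z-score merges 667 nm fluorescence with per-spot signal-to-noise over triplicate slides.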 As to conditions: fibrinogen-A647 binding fluorescence, higher = more signal.
Test [5] has as its target Follistatin (Homo sapiens) (UniProt P19883). In words: FST protein binding to printed compounds – biochemical, small-molecule microarray, 635/667 nm fluorescence, primary screen (AID 1132). To be noted: 635 nm fluorescence, higher = more signal.
Test [6] addresses Fibroblast growth factor 2 (Homo sapiens) (UniProt P09038). In words: basic fibroblast growth factor binding to printed compounds – biochemical, small-molecule microarray, 635/667 nm fluorescence, primary screen (AID 1133). To be noted: FGF2, fluorescence 635/667, higher = more signal.
Test [7] can be described thus: JC-1 mitochondrial potential readout, lung cancer cells – cell-based, A549, JC-1 fluorescence, basal, 24 h, 100 nL, profiling panel (AID 1138).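 Note: A549 lung adenocarcinoma cells under basal conditions with no added stimulus; test concentration not given here.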 As to conditions: higher = more signal.
Test [8] relates to Lefty1. In words: Lefty1 protein binding to printed compounds – biochemical, small-molecule microarray, 635/667 nm fluorescence, primary screen (AID 1139). To be noted: fluorescence 635/667, higher = more signal.
Test [9] relates to wheat germ agglutinin (Triticum aestivum), Alexa647-labelled. In words: Alexa647-WGA lectin binding to printed small molecules – biochemical, small-molecule microarray, 635/667 nm fluorescence, artefact control for SMM control-protein annotation, profiling panel (AID 1140).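 Note: score merges 667 nm feature emission with signal to noise over triplicate slides.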 As to conditions: WGA-A647 binding, 635 nm fluorescence, higher = more signal.
In test [10] the target is Luciferin 4-monooxygenase (Photinus pyralis) (UniProt P08659). In words: inhibition of purified Photinus pyralis luciferase – biochemical, luminescence, purified enzyme, 2006 set, primary screen (AID 1141).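 Note: cell-free assay with purified firefly luciferase at 100 ng per well in PBS; test concentration not given here.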 To be noted: purified firefly luciferase, SteadyGlo luminescence, 30 min; higher = more signal, called active from +8 up or from −8 down.
Chain of Luciferin 4-monooxygenase (Photinus pyralis) (P08659 whole entry, looked up): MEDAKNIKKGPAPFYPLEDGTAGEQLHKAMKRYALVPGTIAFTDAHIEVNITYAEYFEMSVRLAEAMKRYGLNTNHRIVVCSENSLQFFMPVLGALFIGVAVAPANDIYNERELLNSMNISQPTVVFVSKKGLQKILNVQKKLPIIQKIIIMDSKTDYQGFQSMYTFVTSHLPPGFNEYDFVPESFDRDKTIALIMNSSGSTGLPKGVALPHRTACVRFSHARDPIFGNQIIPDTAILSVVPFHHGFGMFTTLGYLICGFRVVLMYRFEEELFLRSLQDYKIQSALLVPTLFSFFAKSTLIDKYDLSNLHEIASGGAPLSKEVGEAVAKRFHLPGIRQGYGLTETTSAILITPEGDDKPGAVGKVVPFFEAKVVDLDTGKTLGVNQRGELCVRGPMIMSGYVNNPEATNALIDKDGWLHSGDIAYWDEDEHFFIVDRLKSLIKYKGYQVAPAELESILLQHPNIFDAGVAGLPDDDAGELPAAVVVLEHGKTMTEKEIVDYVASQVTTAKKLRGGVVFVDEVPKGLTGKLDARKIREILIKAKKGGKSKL
For test [11], the system named is Wnt5a (protein binding on small-molecule microarray). In words: small molecules binding Wnt5a protein – biophysical, small-molecule microarray, 635/667 nm fluorescence, primary screen (AID 1142).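 Note: fluorescence read at 667 nm with signal to noise per printed feature.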 To be noted: 635 nm fluorescence, higher = more signal.
The nature of test [12]: ATP-based viability of Huh7 replicon cells – cell-based, CellTiter-Glo luminescence, basal, 48 h, cytotoxicity control for HCV replication inhibitor project, primary screen (AID 1143).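 Note: Huh7 hepatoma cells carrying a hepatitis C replication reporter with no stimulus; test concentration not given here.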 To be noted: higher = more signal, called active from +8 up or from −8 down.
The nature of test [13]: Pseudomonas biofilm growth suppression – PAO1 strain, BacTiter-Glo luminescence, LB-PBS, primary screen (AID 1144). As to conditions: P. aeruginosa PAO1 biofilm, 12 h, higher = more signal.
Test [14] in a line: basal CRE-LacZ reporter activity in PC12 – cell-based, unstimulated, primary screen (AID 1145). To be noted: no forskolin, luminescence, 4.5 h, higher = more signal, called active from +8 up or from −8 down.
A short description of test [15]: forskolin-driven CRE-LacZ activity in PC12 – cell-based, CRE-LacZ reporter, forskolin-stimulated, primary screen (AID 1146).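 Note: PC12 cells with 6xCRE LacZ reporter stimulated by forskolin 10 µM; beta-galactosidase reporter signal reflecting CREB driven transcription.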 To be noted: luminescence, 4.5 h, higher = more signal, called active from +8 up or from −8 down.
For test [16], the target named is Streptavidin (Streptomyces avidinii) (UniProt P22629). In words: compounds binding control protein streptavidin – biophysical, small-molecule microarray, 635/667 nm fluorescence, artefact control for SMM compound annotation, primary screen (AID 1147).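 Note: signal reflects streptavidin binding to arrayed compounds as a control protein.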 To be noted: higher = more signal.
Chain of Streptavidin (Streptomyces avidinii) (P22629 whole entry, looked up): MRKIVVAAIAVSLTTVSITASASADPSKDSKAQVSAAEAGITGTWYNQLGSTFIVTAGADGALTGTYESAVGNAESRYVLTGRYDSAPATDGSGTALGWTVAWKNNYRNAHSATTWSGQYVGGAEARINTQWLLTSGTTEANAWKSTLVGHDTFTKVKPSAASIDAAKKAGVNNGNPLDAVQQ
A short description of test [17]: probe aInhba binding on compound microarray – biochemical, small-molecule microarray, 635/667 nm fluorescence, primary screen (AID 1148).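 Note: score merges 667nm spot fluorescence with signal-to-noise for antibody binding to printed compounds.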 To be noted: higher = more signal.
The target of test [18] is Torsin-1A (Homo sapiens) (UniProt O14656). In words: TOR1A wild-type binding on microarray – cell lysate, small-molecule microarray, lysate, 635/667 nm, primary screen (AID 1149). As to conditions: COS7 hTOR1A-WT lysate, 635 nm fluorescence, higher = more signal.
Chain of Torsin-1A (Homo sapiens) (O14656 whole entry, looked up): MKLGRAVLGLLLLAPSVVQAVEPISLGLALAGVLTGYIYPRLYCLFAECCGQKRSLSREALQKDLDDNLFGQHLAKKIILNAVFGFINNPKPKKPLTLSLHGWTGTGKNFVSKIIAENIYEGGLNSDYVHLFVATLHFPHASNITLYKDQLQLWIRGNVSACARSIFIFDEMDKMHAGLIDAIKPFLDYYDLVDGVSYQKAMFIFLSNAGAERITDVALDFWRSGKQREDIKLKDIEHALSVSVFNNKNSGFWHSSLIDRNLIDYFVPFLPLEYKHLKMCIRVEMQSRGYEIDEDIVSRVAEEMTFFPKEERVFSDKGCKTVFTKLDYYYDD
The target is the same in test [19]. Kind of test: torsin A mutant lysate binding on microarrays – cell lysate, small-molecule microarray, COS7 lysate, 635/667 nm fluorescence, primary screen (AID 1150).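 Note: score pools 667 nm emission and signal to noise measuring lysate protein binding.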 As to conditions: COS7 hTOR1A mutant lysate, 635 nm fluorescence, higher = more signal.
Test [20] concerns Sonic hedgehog protein (Shh). In words: Sonic hedgehog microarray binding compounds – biochemical, small-molecule microarray, 635/667 nm fluorescence, primary screen (AID 1151).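 Note: Shh protein binding to compounds spotted on small-molecule microarray slides; score combines spot fluorescence intensity with signal-to-noise across triplicate slides.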 To be noted: 635 nm fluorescence, higher = more signal.

This note sets out measurements from PubChem BioAssay.

Activity calls are given as the source filed them. Unless noted, the rule behind the calls is not given here.

Chain of Fibroblast growth factor 2 (Homo sapiens) (P09038 whole entry, looked up): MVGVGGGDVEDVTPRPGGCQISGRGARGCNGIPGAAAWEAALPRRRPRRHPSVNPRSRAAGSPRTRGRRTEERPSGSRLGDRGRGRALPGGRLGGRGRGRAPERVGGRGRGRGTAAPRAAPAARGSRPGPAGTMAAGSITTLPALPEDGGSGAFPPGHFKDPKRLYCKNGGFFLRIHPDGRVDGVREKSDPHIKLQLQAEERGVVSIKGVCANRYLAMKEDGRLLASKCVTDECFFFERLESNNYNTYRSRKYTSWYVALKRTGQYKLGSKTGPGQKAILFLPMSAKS
Chain of Follistatin (Homo sapiens) (P19883 whole entry, looked up): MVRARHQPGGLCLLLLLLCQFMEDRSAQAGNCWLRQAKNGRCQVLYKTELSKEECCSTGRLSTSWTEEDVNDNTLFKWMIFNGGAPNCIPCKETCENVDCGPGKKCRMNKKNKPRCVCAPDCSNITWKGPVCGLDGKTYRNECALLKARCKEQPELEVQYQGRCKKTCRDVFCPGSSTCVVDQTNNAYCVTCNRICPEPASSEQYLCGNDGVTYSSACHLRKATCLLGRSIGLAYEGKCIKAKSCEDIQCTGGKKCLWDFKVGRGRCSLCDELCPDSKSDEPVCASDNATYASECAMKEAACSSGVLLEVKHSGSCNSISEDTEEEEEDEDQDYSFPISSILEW

For `O=C1NC(=O)C2C1C=CC(C(O)c1ccc3c(c1)OCO3)N2Nc1ccccn1` (stereo not given), the composite z-score in test [1] is 0.942; in test [2], 0.256; in [3], 0.0543; in test [4], 0.646; in test [5], 1.32; in test [6], 0.133. The composite z-score in [8] is 0.146; in test [9], 1.01; in test [11], 0.141; in test [16], 0.501; in test [17], -0.203; in test [18] it was 0.546. The composite z-score in test [19] stood at 0.05; in test [20] it was 0.347. The z-score was 0.992 in test [7]; -0.716 (inactive) in test [10]; -0.259 (inactive) in [12]; -1.72 (inactive) in test [13]; 1.01 (inactive) in test [14]; 0.689 (inactive) in test [15].
Regarding `CCCCC(CC)C(O)C1C=CC2C(=O)N(c3ccccc3)C(=O)C2N1Nc1ccc([N+](=O)[O-])cc1` (stereo not given), the composite z-score in [1] turned out to be 1.48; in [2], 1.23; in test [3], 0.623; in test [4], 1.04; in test [5], 1.21; in test [6], 0.456. Also, the composite z-score is 0.39 in test [8]; 1.02 in test [9]; 0.382 in test [11]; 1.41 in test [16]; 0.32 in test [17]; 0.202 in [18]. Moreover, the values for the composite z-score in test [19] and in [20] were 0.923 and -0.277, respectively. Also, the z-score in test [7] was -1.19; in test [10] it was 0.262 (inactive); in [12], -0.728 (inactive); in test [13], 0.00163 (inactive); in test [14], 0.285 (inactive); in test [15], -0.0973 (inactive).
On to `COC(=O)C1(Cc2ccccc2)C=C2C(=C(c3ccccc3)C(=O)C2C)CN1` (stereo not given), for which the composite z-score in test [1] is 1.76; in test [2] it was 1.11; in [3], -0.0788; in [4], 0.152; in test [5], -0.111; in test [6] it was 0.404. Also, the composite z-score was -0.586 in [8]; 0.943 in test [9]; 2 in test [11]; 0.509 in test [16]; 0.862 in test [17]; 0.0676 in test [18]. For the same compound, the composite z-score was 0.47 in test [19] and -0.525 in test [20]. The z-score in test [7] is 0.408; in test [10], 1.98 (inactive); in [12], -0.541 (inactive); in test [13] it was 0.125 (inactive); in [14] it was 1.15 (inactive); in test [15] it was 0.465 (inactive).
With `O=c1cccc(-c2ccc(C(F)(F)F)cc2)o1`, the composite z-score is 0.728 in [1]; -0.955 in [2]; -0.136 in [3]; -1.1 in [4]; -0.398 in test [5]; -0.41 in [6]. The composite z-score was -1.03 in [8]; -0.399 in [9]; -0.281 in test [11]; -0.43 in test [16]; -0.0963 in [17]; -0.848 in test [18]. The composite z-score is -0.476 in test [19] and -0.559 in [20]. In addition, the z-score is 0.77 in [7]; 0.854 (inactive) in test [10]; 0.421 (inactive) in [12]; 0.634 (inactive) in test [13]; -0.275 (inactive) in [14]; -0.145 (inactive) in test [15].
As for `COC1(C)CN(Cc2ccccc2Br)[C@H](/C=C/c2ccccc2)[C@H](Cc2ccccc2)O1` (stereo not given in full), the composite z-score was 0.258 in test [1]; -0.561 in [2]; 0.106 in [3]; -0.291 in test [4]; -0.598 in test [5]; -0.375 in test [6]. The composite z-score in [8] was 0.0787; in test [9], 0.0565; in test [11], -0.243; in test [16], -0.332; in [17], -0.0719; in test [18] it was -0.558. Also, the values for the composite z-score in [19] and in [20] were 0.357 and -0.191, respectively. The z-score in test [7] was 0.267; in test [10], -0.238 (inactive); in test [12], -0.391 (inactive); in test [13], -0.198 (inactive); in test [14] it was 1.93 (inactive); in test [15] it was 0.874 (inactive).
